Source: PubChem BioAssay (National Center for Advancing Translational Sciences (NCATS))
Only some compounds are listed: those with a hit (about 9.2% of all), similar ones and a draw of the others.
ELG1 genotoxic: genotoxicity induction in ELG1-luciferase HEK293T cells; AID 504466; 330,000 tested, 1.3% active; HEK293T ELG1-luciferase reporter, luminescence, 16 h; Potency, µM (titrated, usually from 46 µM), without a hit: at the top dose activity change, positive = activation, usual class: activators; also: % of control where 0% means no effect; nearly all actives have a fitted effect of over 60% in size
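Screening used a luciferase reporter fused to human ELG1 in HEK293T cells. Luminescence was read on a CCD plate imager after 16 hr exposure and 30 min ONE-Glo incubation.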
ELG1 repair inh: ELG1-dependent DNA repair inhibition; HEK293T ELG1-luciferase reporter, luminescence, 16 h; DNA damage induced by 5-fluorouridine; Potency, µM (top dose mostly 46.1 µM), without a hit: at the top dose activity change, negative = inhibition, actives largely listed as inhibitors; 330,000 tested, 2.3% active; also: % is scaled to controls: 0 for no effect and ±100 for the full control effect; nearly all actives have a fitted effect of over 55% in size
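Step one: seed 2,000 cells per well. Step two: pin-transfer compound or DMSO alongside 5-fluorouridine. Step three: incubate 16 hr, 37 °C, 5% CO2. Step four: add ONE-Glo, wait 30 min, read luminescence.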
FLuc modulator: firefly luciferase modulation, counter-screen for miR-21 project; P08659; AID 588342; Potency, µM (series often up to 57.5 µM), inactives show at the highest dose activity change, negative = inhibition, hits mostly inhibitors; 360,000 tested, 6.9% active; purified FLuc, Km substrates, luminescence inhibition;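 also: plate controls were vehicle for no effect and reference inhibitor for full effect; nearly all actives have a fitted effect of over 55% in size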
Target sequence (P08659 whole entry, looked up): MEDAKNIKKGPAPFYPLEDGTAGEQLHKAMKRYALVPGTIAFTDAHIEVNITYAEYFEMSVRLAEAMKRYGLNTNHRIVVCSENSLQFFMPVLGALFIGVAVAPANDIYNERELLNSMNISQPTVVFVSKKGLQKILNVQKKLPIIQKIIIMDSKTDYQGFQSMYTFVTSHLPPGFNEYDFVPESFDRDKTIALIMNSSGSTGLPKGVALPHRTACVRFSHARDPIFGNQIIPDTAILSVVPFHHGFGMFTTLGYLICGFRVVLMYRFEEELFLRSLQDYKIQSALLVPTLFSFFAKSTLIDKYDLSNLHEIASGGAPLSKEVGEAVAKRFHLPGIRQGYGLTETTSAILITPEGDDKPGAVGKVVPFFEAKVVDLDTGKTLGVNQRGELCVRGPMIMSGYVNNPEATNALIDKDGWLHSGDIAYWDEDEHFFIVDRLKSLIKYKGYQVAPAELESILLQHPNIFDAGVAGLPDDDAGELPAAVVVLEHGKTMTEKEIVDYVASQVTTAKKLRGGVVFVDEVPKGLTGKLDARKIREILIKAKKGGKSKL
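Biochemical qHTS of compounds, final roughly 60 µM downward over six points, against 10 nM purified firefly luciferase using Km concentrations of substrates (10 uM D-luciferin, 10 uM ATP) in Tris acetate pH 7.5 buffer; luminescence output.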
SMN2 splice enh: increases expression of the SMN2 splice variant. Potency, µM (doses to about 46.1 µM), for the others: at the highest dose activity change, positive = activation, usual class: activators. 210,000 tested, 2.8% active. AID 1458. HEK293 SMN2-luciferase splicing reporter, luminescence, 30-36 h; also: % of control where 0% means no effect; nearly all actives have a fitted effect of over 55% in size
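HEK293 cells carry an SMN2 […]–luciferase reporter in which exon 7 inclusion puts luciferase in frame. Cells were plated 10-12 h before compound addition, then incubated 30-36 h at 37C. ONE-Glo luminescence was read; sodium butyrate at 4.5 mM final served as control.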
Rab9 promoter act: Rab9 promoter activation; Huh7 Rab9 promoter-luciferase reporter, luminescence, 24 h; Potency, µM (highest dose often 9.22 µM), without a hit: top-dose activation, negative = inhibition, usual class: activators; 320,000 tested, 2.8% active; also: % of control where 0% means no effect; nearly all actives have a fitted effect of over 60% in size
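Luciferase signal after 10 min detection reagent at ambient indicates Rab9 promoter upregulation; stably transfected Huh7 cells were treated 24 h with compound in DMSO at 37 °C, 5% CO2.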
NPC1 prom act: activates the NPC1 promoter. Huh7 NPC1 promoter luciferase reporter, 24 h. Potency, µM (series often up to 9.22 µM), inactives show top-dose activation, most hits filed as activators. 320,000 tested, 2.4% active. AID 485313; also: % of control where 0% means no effect; nearly all actives have a fitted effect of over 60% in size
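Readout is luciferase luminescence, reflecting NPC1 promoter activation in stably transfected Huh7 cells after 24 h compound exposure at 37 °C in reduced-serum medium with 10% FBS.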
The depositor's hits bear a star; ? = inconclusive; · = no result shown; [ ] = another dose, or the depositor's remark. Calls follow the shape of the dose curve; as a rule, active = well fitted curve in the direction sought with a large enough effect; inconclusive = small, poorly fitted or top-dose-only effect, or another doubt; inactive = no such curve, though single readings can be large; an effect the other way counts as inactive or inconclusive. Potency is read from the fitted curve at half-maximal effect.

SMILES	ELG1 genotoxic	ELG1 repair inh	FLuc modulator	SMN2 splice enh	Rab9 promoter act	NPC1 prom act
CS(=O)(=O)c1cccc(C(=O)Nc2ccc3c(c2)OCCCO3)c1	?	?	15.1µM*	·	3.55µM*	?
CC(OC(=O)c1ccccc1C(=O)N(C)c1ccccc1)C(=O)Nc1ccc(C(N)=O)cc1 (stereo not given)	1.7%	13.2%	-1.7%	·	1.9%	6.5%
COc1ccc(C(=O)NCC(=O)OCC(=O)NCCC2=CCCCC2)cc1	-0.1%	9.3%	4.5%	3.3%	-6.2%	0.5%
CCOC(=O)c1ccc(NC(=S)NCCC2=CCCCC2)cc1	-3.0%	-24.6%	6.6%	-85.3%	4.0%	-0.7%
Cc1nc2cc(NC(=O)Nc3ccccc3Cl)ccc2n1C	0.92µM*	?	0.379µM*	·	0.891µM*	0.0891µM*
O=P(c1ccccc1)(c1ccccc1)C(O)c1ccccn1 (stereo not given)	0.4%	1.0%	-0.4%	·	0.6%	6.3%
Cc1cccc(N/C=C/C(=O)c2ccc(Cl)cc2)c1	?	?	0.675µM*	·	0.355µM*	0.562µM*
Cc1cc(/C=C(\C#N)C(=O)NC2CCCCCC2)c(C)[nH]1	9.8%	?	?	30.0%	23.4%	24.2%
CCOC(=O)CC(=O)CSc1nc2ccc(C)cc2cc1C#N	16.4µM*	?	-20.9%[2.3 µM]	25.1µM*	0.8%	1.9%
O=C(N/N=C/c1cc(Br)c(O)c(Br)c1)c1cccc(C(F)(F)F)c1	2.3%	-1.2%	?	-23.0%	-2.6%	1.1%
Cc1ccc(NC(=O)COC(=O)c2ccc(Cl)cc2)cc1S(=O)(=O)N(C)C	3.6%	?	-12.1%	11.0%	-3.9%	-4.8%
S=C(NCC1CCCO1)N1CCN(c2nc(-c3ccc(Cl)cc3)cs2)CC1 (stereo not given)	-9.8%	11.6µM*	?	-62.4%	-17.8%	-12.9%
Cc1cccc(S(=O)(=O)Nc2ccc(-c3nc4ccc(C)cc4s3)cc2)c1	?	?	3.01µM*	11.2µM*	2.82µM*	2.82µM*
CCOc1ccc(CN(C)C(=O)c2ccc3ccccc3n2)cc1	0.9%	7.6%	2.0%	·	?	3.9%
COc1ccc(Nc2nc(-c3cccs3)cs2)cc1	1.46µM*	?	0.675µM*	10µM*	2µM*	2.51µM*
COc1cc(/C=N/Nc2ccnc(=O)[nH]2)ccc1O	14.0%	?	?	·	-1.8%	-1.1%
COc1ccc(Nc2nc(N)c([N+](=O)[O-])c(NCCO)n2)cc1	8.0%	0.0%	?	·	1.0%	16.6%
Cc1cc2nc(SCC(=O)Nc3ccccc3C(=O)O)[nH]c2cc1C	?	?	10.7µM*	29.9%	-4.0%	0.3%
COc1ccc(-c2noc(-c3ccccc3C(=O)Nc3cccc(OC)c3)n2)cc1	-1.0%	?	10.7µM*	-35.3%	-2.4%	5.1%
Cc1ccc(COc2ccc(/C=N/O)cc2)cc1	?	?	5.36µM*	10µM*	1.26µM*	?
Cc1ccc(CSc2nnc(SCC(=O)N/N=C/C=C/c3ccccc3[N+](=O)[O-])s2)cc1	16.3%	?	1.35µM*	-44.7%	-4.5%	-3.6%
COC(=O)c1cn(-c2ccccc2)nc1-c1ccccc1	6.7%	2.4%	?	-28.2%	2.9%	-0.8%
O=C(Nc1cccc(NC(=O)c2cncc(Br)c2)c1)c1cncc(Br)c1	-10.4%	20.6µM*	3.3%	·	2.1%	-2.0%
COc1ccc(N2CC(O)=C(c3nc(-c4ccc(F)cc4)cs3)C2=N)cc1OC	-3.1%	13µM*	?	-2.2%	?	28.9%
C#CCOc1nc(Nc2cccc([N+](=O)[O-])c2)nc(OCC#C)n1	-4.7%	18.3µM*	-14.5%	·	-11.3%	-0.1%
O=C(NCc1ccc(Cl)cc1)C(=O)NCC1OCCCN1S(=O)(=O)c1cccs1 (stereo not given)	-12.1%	?	1.3%	·	-0.9%	-2.5%
